From the supplement of paper PMC9694430 come the findings set out here.

Common to all, as to assay: thermal shift delta Tm vs DMSO control; higher = stronger stabilization (binding)
Conditions in all cases: 12.5 µM; protein concentration 2 µM

One test deals with LOC_OS01G01410-cb001. In a few lines: (§1)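 Heating from 25°C to 95°C at 0.05°C/s, fluorescence was recorded for 19.5 μl wells of 2 μM E. coli-expressed, purified rice kinase domain in 100 mM potassium phosphate pH 7.5, 150 mM NaCl, 10% glycerol and 5 × SYPRO Orange with compound in DMSO. Boltzmann fits gave melting temperatures for this differential scanning fluorimetry assay. The shift reported is the mean of three replicates against the DMSO-only protein.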

A further test has as its system LOC_OS01G02750-cb003. In short, it runs like this:
as §1

The next test has as its system LOC_OS01G10900-cb004. In short, it runs like this:
as §1

The next test concerns LOC_OS01G13800-cb001. In a few lines: as §1
Another test has as its system LOC_OS01G14860-cb001. In short, it runs like this:
as §1

The next test has as its system LOC_OS01G21960-cb002. In short, it runs like this: as §1
The subject of the next test is LOC_OS01G39600-cb002. In short, it runs like this:
as §1

For a further test, the system named is LOC_OS01G48390-cb002. In short, it runs like this:
as §1

For the next test, the system named is LOC_OS01G51400-cb002. In short, it runs like this:
as §1

Another test concerns T1, LOC_OS01G52050-cb004.
T1 sequence (whole entry): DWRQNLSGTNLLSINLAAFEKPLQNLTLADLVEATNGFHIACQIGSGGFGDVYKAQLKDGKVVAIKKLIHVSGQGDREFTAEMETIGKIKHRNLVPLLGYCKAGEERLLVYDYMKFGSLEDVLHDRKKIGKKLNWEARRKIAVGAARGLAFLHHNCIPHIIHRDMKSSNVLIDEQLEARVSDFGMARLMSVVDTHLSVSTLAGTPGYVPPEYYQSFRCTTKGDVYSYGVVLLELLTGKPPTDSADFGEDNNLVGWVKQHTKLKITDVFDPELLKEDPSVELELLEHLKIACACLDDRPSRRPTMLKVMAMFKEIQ
In short, it runs like this:
as §1

The next test deals with LOC_OS01G57100-cb003. In a few lines:
as §1

The subject of another test is LOC_OS01G60330-cb001. In a few lines: as §1
In another test the test system is LOC_OS01G60700-cb002. In short, it runs like this:
as §1

The test system of the next test is LOC_OS01G63280-cb003. In a few lines:
as §1

A further test relates to LOC_OS01G67340-cb003. In a few lines: as §1
A further test relates to LOC_OS01G70970-cb002. In short, it runs like this: as §1
In a further test the test system is LOC_OS02G07810-cb001. In short, it runs like this:
as §1

A further test deals with LOC_OS02G08530-cb003. In a few lines:
as §1

Another test relates to LOC_OS02G14120-cb001. In a few lines:
as §1

The subject of another test is LOC_OS02G17970-cb001. In short, it runs like this:
as §1
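Further: purified Escherichia coli-expressed rice kinase domain construct.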

`Cc1cc(C(=O)Nc2nc3cccc(Cl)c3n2[C@@H]2CCCCN(C(=O)/C=C/CN(C)C)C2)ccn1` [Nazartinib (EGF816, NVS-816)]: the “thermal shift delta Tm” value turned out to be 1.02 °C in the test on LOC_OS01G01410-cb001; 1.36 °C in the test on LOC_OS01G02750-cb003; 1.4 °C in the test on LOC_OS01G10900-cb004; 0.82 °C with LOC_OS01G13800-cb001; 1.27 °C with LOC_OS01G14860-cb001; 1.25 °C in the test with LOC_OS01G21960-cb002. For the same compound, the “thermal shift delta Tm” value with LOC_OS01G39600-cb002 was 0.83 °C; with LOC_OS01G48390-cb002, 0.78 °C; in the test with LOC_OS01G51400-cb002, 0.04 °C; in the test on LOC_OS01G52050-cb004, 0.96 °C; with LOC_OS01G57100-cb003, 1.05 °C; in the test on LOC_OS01G60330-cb001, 1.72 °C. In addition, the “thermal shift delta Tm” value is 1.17 °C in the test on LOC_OS01G60700-cb002; 0.35 °C in the test with LOC_OS01G63280-cb003; 1.06 °C with LOC_OS01G67340-cb003; 0.93 °C in the test on LOC_OS01G70970-cb002; 0.98 °C in the test on LOC_OS02G07810-cb001; 2.18 °C in the test with LOC_OS02G08530-cb003. Also, the “thermal shift delta Tm” value with LOC_OS02G14120-cb001 worked out at 1.69 °C; in the test on LOC_OS02G17970-cb001, 1.28 °C.
As to `COc1cc2ncnc(Nc3ccc(Oc4ccccc4)cc3C)c2cc1OC`, the “thermal shift delta Tm” value in the test with LOC_OS01G01410-cb001 is 0.68 °C; in the test with LOC_OS01G02750-cb003 it was 0.9 °C; with LOC_OS01G10900-cb004, 0.3 °C; in the test with LOC_OS01G13800-cb001, -0.47 °C; with LOC_OS01G14860-cb001 it was 0.22 °C; with LOC_OS01G21960-cb002, 0.26 °C. The “thermal shift delta Tm” value was 0.05 °C with LOC_OS01G39600-cb002; 0.79 °C with LOC_OS01G48390-cb002; 0.08 °C with LOC_OS01G51400-cb002; 2.07 °C with LOC_OS01G52050-cb004; 1.05 °C in the test with LOC_OS01G57100-cb003; 0.33 °C in the test with LOC_OS01G60330-cb001. The “thermal shift delta Tm” value in the test on LOC_OS01G60700-cb002 is 0.09 °C; in the test with LOC_OS01G63280-cb003 it was 0.54 °C; in the test on LOC_OS01G67340-cb003, 0.17 °C; in the test on LOC_OS01G70970-cb002, 0.47 °C; in the test with LOC_OS02G07810-cb001, -1.03 °C; in the test on LOC_OS02G08530-cb003 it was 0.5 °C. Also, the “thermal shift delta Tm” value is 3.14 °C with LOC_OS02G14120-cb001 and 0.03 °C with LOC_OS02G17970-cb001.
Regarding `C[C@@H]1CN(CC(=O)Nc2ccc3c(c2)Cc2cccc(-c4cc(=O)cc(N5CCOCC5)o4)c2S3)C[C@H](C)O1`, the “thermal shift delta Tm” value with LOC_OS01G01410-cb001 was 0.15 °C; in the test with LOC_OS01G02750-cb003, 1.53 °C; in the test on LOC_OS01G10900-cb004, 0.85 °C; in the test with LOC_OS01G13800-cb001 it was 0.28 °C; in the test with LOC_OS01G14860-cb001, 1.89 °C; in the test with LOC_OS01G21960-cb002, 0.63 °C. Also, the “thermal shift delta Tm” value with LOC_OS01G39600-cb002 was -0.34 °C; in the test with LOC_OS01G48390-cb002, 0.3 °C; in the test with LOC_OS01G51400-cb002 it was 0.05 °C; in the test on LOC_OS01G52050-cb004, 0.42 °C; in the test on LOC_OS01G57100-cb003, 1.01 °C; with LOC_OS01G60330-cb001, 0.66 °C. The “thermal shift delta Tm” value with LOC_OS01G60700-cb002 was 0.34 °C; in the test on LOC_OS01G63280-cb003 it was 0.3 °C; with LOC_OS01G67340-cb003 it was 0 °C; in the test on LOC_OS01G70970-cb002, -0.1 °C; in the test with LOC_OS02G07810-cb001, 0.97 °C; in the test with LOC_OS02G08530-cb003, 0.73 °C. Further, the figures for the “thermal shift delta Tm” value in the test on LOC_OS02G14120-cb001 and in the test with LOC_OS02G17970-cb001 were 0.18 °C and 0.49 °C, respectively.
